Shown are actives, neighbours in structure and some others; about 2.8% of the full set was active somewhere.
Shn3 3UTR inh – reduces Shn3 3'UTR luciferase signal in osteoblasts; Clone20 osteoblast Shn3 3'UTR firefly luciferase, 24 h; inhibition, % at 12.5 µM; 360,000 tested, 0.52% active; AID 588674;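 active means mean inhibition of at least 75% with every replicate also reaching 75%; inconclusive means mean inhibition at least 75% but some replicate below; inactive means mean inhibition below 75%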;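 further: 0% = median of neutral control wells and 100% = pilot-screen positive control compound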
HIF-2a block – inhibitors of HIF-2a; 786-0 RCC cells HIF-2a reporter, luciferase luminescence, overnight; inhibition, % at 18.8 µM; 360,000 tested, 0.72% active; AID 624352;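 active means inhibition of the luminescence signal of 40% or more relative to plate controls, in a single-dose primary screen at 18.75 µM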
MITF TRPM1 inh – reduces MITF-dependent TRPM1 promoter luciferase signal | SK-MEL-5 TRPM1 promoter luciferase, 24 h | 330,000 tested, 0.83% active | inhibition, % at 12.5 µM | AID 488899;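 active means mean inhibition across replicates of 60% or more, whatever share of single replicates reaches that level; inconclusive means some that reach 60%, reason not given; inactive means mean inhibition across replicates below 60%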
Peg3 promoter – Peg3 promoter activity inhibition. HeLa PEG-Prom luciferase reporter, luminescence, overnight. inhibition, % at 20 µM. 360,000 tested, 1.7% active. AID 588405;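 active means inhibition of at least 50% at 20 µM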
CF NFkB inh – cystic fibrosis NF-kB activation inhibition; KKLEB NF-kB-GFP reporter, PAF-induced, GFP fluorescence overnight; inhibition, % at 5 µM; 360,000 tested, 0.86% active;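 active means at least 50% inhibition at 5 µM, scaled per plate between neutral and stimulator controls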;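 further: PAF is a Pseudomonas aeruginosa culture filtrate used as stimulus; plate controls were PAF-stimulated DMSO wells for no effect and unstimulated DMSO wells for full effect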
KKLEB tox – CF airway cell cytotoxicity counter-screen; KKLEB CF airway cells viability, ATPlite luminescence, overnight; active compounds read low; cells stimulated with P. aeruginosa culture filtrate; activity change (cytotoxicity), % at 5 µM; 360,000 tested, 0.36% active; AID 602141;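 active means corrected activity change at or below -50% at 5 µM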
Mdm2 MdmX conf – Mdm2/MdmX (human) interaction inhibition, confirmed. inhibition, % at 8 µM. SaOS-2 split-luciferase Mdm2/MdmX complementation, luminescence. 740 tested, 99% active. shares compounds with HIF-2a block;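 active means mean inhibition of the luminescence signal across two replicates at or above 26 percent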
Target sequence (O15151 whole entry, looked up): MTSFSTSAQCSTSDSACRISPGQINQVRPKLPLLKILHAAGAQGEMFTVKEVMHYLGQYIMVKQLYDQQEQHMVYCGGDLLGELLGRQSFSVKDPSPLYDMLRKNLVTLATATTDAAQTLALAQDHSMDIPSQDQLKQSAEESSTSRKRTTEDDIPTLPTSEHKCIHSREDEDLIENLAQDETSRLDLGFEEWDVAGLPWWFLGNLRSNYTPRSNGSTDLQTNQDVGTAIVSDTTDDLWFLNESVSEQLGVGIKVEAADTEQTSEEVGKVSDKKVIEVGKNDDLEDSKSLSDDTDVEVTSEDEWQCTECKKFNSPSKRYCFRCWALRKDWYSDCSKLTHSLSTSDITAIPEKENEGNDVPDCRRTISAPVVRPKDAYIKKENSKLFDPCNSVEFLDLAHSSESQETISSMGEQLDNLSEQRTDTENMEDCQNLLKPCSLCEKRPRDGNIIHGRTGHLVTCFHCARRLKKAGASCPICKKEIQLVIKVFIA
Target sequence (Q00987 whole entry, looked up): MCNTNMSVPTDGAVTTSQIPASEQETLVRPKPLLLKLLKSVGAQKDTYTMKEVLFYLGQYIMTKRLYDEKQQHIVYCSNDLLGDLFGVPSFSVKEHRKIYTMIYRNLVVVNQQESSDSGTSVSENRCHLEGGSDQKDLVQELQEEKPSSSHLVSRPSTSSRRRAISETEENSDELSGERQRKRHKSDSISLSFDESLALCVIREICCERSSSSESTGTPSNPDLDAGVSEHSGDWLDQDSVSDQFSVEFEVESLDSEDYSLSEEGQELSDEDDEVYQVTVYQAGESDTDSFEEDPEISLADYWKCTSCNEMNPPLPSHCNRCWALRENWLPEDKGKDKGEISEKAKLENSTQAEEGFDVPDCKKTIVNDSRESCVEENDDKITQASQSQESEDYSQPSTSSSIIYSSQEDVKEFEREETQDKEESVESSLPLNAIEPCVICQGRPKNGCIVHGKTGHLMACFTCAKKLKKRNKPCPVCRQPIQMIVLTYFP
HIF-2a inh conf – confirmation of HIF-2a inhibitors | shares compounds with HIF-2a block | 786-0 RCC cells, HIF-2a luciferase reporter luminescence, overnight | inhibition, % at 18.8 µM | 1,800 tested, 56% active;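 active means mean inhibition across four replicates of at least 40 percent at the single tested concentration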
HIF-1a cs – HIF-1a inhibition counter-screen for HIF-2a hits; shares compounds with HIF-2a block; MiaPaCa-2 HIF-1a luciferase reporter, desferoxamine, overnight; inhibition, % at 18.8 µM; 1,800 tested, 72% active;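 active means mean inhibition of the reporter signal across four replicates at the single tested dose of 50% or more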
Numbers without * were called inactive; ? = inconclusive; / = no result shown.

SMILES	Shn3 3UTR inh	HIF-2a block	MITF TRPM1 inh	Peg3 promoter	CF NFkB inh	KKLEB tox	HIF-2a inh conf	HIF-1a cs	others
Cc1ccccc1/C=C/C(=O)c1ccc([N+](=O)[O-])o1	/	/	/	/	/	/	/	/	Mdm2 MdmX conf=100.5*
COc1ccc2cc(C(=O)N3CCN(Cc4ccc5c(c4)OCO5)CC3)[nH]c2c1	12.1	-37.5	6.6	-23.3	8.5	-4.8	/	/
CCNC(=S)N1CCN(c2ccccn2)CC1	-6.0	12.9	-13.1	-6.7	-11.4	-8.3	/	/
O=C(C#Cc1ccccc1)c1ccco1	95.2*	40.2*	98.9*	104.7*	98.6*	-64.3*	90.4*	103.5*	Mdm2 MdmX conf=102.7*
C=CC(=O)Nc1ccc(Nc2nc(NC3CCC(N(C)C)CC3)nc3c2ncn3C(C)C)cc1 (stereo not given)	94.4*	75.6*	86.5*	107.1*	94.0*	-73.5*	/	/	Mdm2 MdmX conf=103.0*
CCOC(=O)Cc1csc(N/N=C/c2ccccc2)n1	-19.9	40.5*	-8.7	-128.6	-17.5	6.6	38.1	6.3
CN1CCN(CCOC2Cc3ccccc3Sc3ccc(Cl)cc32)CC1 (stereo not given)	17.5	10.6	-7.7	35.7	17.2	-9.5	/	/
CCCn1c(N)c(C(=O)CN2CCN(S(=O)(=O)c3cccc(Cl)c3)CC2)c(=O)[nH]c1=O	-10.0	9.8	5.5	19.4	-13.0	-1.0	/	/
CCCCCCCCCn1c2c(c(=N)c3c1CCC3)CCC2	65.2	20.9	78.3*	65.6*	55.4*	-62.0*	/	/	Mdm2 MdmX conf=101.5*
CC(=O)Nc1ccc(NC(=O)c2c([N+](=O)[O-])c(C(C)(C)C)nn2C)cc1	8.6	60.0*	11.2	2.4	3.7	7.9	66.7*	35.9
Cc1ccccc1Oc1cc(-n2ncc(Cl)c(Cl)c2=O)ncn1	95.9*	98.4*	93.8*	104.7*	96.5*	-100.5*	99.8*	106.4*
CCOc1ccc(OCC(O)CN2CCN(S(=O)(=O)c3cccc(C(F)(F)F)c3)CC2)cc1 (stereo not given)	13.5	4.2	2.8	20.9	3.1	-10.0	/	/
CCSc1nc(-c2ccc(OC)cc2)cc(-c2ccccc2)c1C#N	51.0	1.4	10.2	21.8	21.4	-5.2	/	/
CCOC(=O)c1ccc(N=Nc2c(C)[nH]n(-c3ccccc3)c2=O)cc1	8.9	-23.4	7.0	8.4	-28.1	-0.1	/	/
CC12CCC(=O)C=C1CCC1C2C(=O)CC2(C)C1CC[C@]2(O)C(=O)CO (stereo not given in full)	7.4	10.7	-2.5	-9.9	5.3	-8.8	/	/
CN1c2ccccc2N(C)C1(C)c1ccccc1	79.8	-1.5	16.7	-6.5	6.9	-4.9	/	/
CC1(Cc2ccc(Cl)cc2)C(=O)Nc2ccc(-c3ccc(F)c(Cl)c3)cc21 (stereo not given)	13.8	1.8	/	7.4	20.7	-9.5	/	/
CCOC(=O)Cc1csc(NC(=S)NC(=O)c2ccc([N+](=O)[O-])cc2)n1	-26.9	62.8*	-1.2	9.3	15.1	7.9	71.4*	-13.5
CS(=O)(=O)c1ccc(S(=O)CC(=O)OCc2ccccc2)c([N+](=O)[O-])c1 (stereo not given)	97.0*	91.0*	82.6*	109.8*	88.7*	-44.6	52.5*	105.8*
Cc1ccc(C(C)C)c(OCC(=O)Nc2ccc3c(c2)nc(CCN2CCCCC2)n3C)c1	1.6	22.8	94.9*	104.6*	19.6	-15.6	/	/	Mdm2 MdmX conf=100.7*
CC(=O)Nc1ccc(NC(=O)Cc2ccc(-c3ccccc3)cc2)cc1	-4.3	3.4	2.3	1.7	-6.8	-6.8	/	/
CCOC(=O)c1cccc(COC(=O)c2cccc(-c3nnc(-c4ccccc4)o3)c2)c1	-25.4	46.9*	4.8	-75.1	7.0	-2.1	51.2*	-65.2
CN(C)C(CNC(=O)CCc1nc2sc3c(c2c(=O)[nH]1)CCCC3)c1ccccc1 (stereo not given)	-6.2	3.6	-1.1	-13.6	2.3	4.4	/	/
CCOc1cc(CNCCc2ccc(S(N)(=O)=O)cc2)ccc1OCc1ccc(Cl)cc1	90.5*	85.5*	91.9*	107.6*	-6.7	-44.6	3.3	102.4*
O=S(=O)(CC(CN1CCOCC1)N1CCOCC1)c1ccccc1 (stereo not given)	1.1	5.8	6.0	-0.9	0.3	11.8	/	/
SMILES	Shn3 3UTR inh	HIF-2a block	MITF TRPM1 inh	Peg3 promoter	CF NFkB inh	KKLEB tox	HIF-2a inh conf	HIF-1a cs	others
C/C=N\NC(=O)CNC(=O)CNC(=O)c1ccccc1	-13.0	4.8	-24.1	0.0	4.2	8.2	/	/
CCOC(=O)C(CCCOc1ccc(C(C)CC)cc1)C(=O)OCC (stereo not given)	30.9	70.5*	-2.4	-1.9	-6.2	5.6	73.2*	69.0*
Cc1cc(N2CCN(c3ccc([N+](=O)[O-])c4cccnc34)CC2)c2ccccc2n1	75.3	32.0	76.3*	106.1*	-40.7	-12.3	/	/	Mdm2 MdmX conf=102.2*
COc1ccc(S(=O)(=O)Nc2cccc3ccc(O)cc23)cc1	-0.2	20.2	29.7	49.1	12.9	-9.2	/	/
OCC[C@H]1C[C@H](O)[C@@H](O)[C@]2(CCCc3ccccc3O2)O1	1.3	-9.7	-8.3	-3.6	0.1	-1.5	/	/
O=[N+]([O-])c1c(NCCCO)cc(Sc2ccc(Cl)cc2)c2nonc12	94.2*	95.8*	92.2*	98.4*	-4.5	23.6	51.6*	106.2*
N#Cc1ccccc1S(=O)(=O)N1CCN(S(=O)(=O)c2ccc(Br)c(C(=O)O)c2)CC1	9.6	17.8	1.1	-9.1	7.0	14.9	/	/
O=C(/C=C/c1ccc(S(=O)(=O)NCc2ccco2)cc1)NCc1ccccc1Cl	2.3	41.9*	-3.6	7.3	-9.1	-9.9	-1.9	15.0
CC(NC(=O)CN(c1cccc(C(F)(F)F)c1)S(=O)(=O)c1ccc(Cl)c([N+](=O)[O-])c1)c1ccccc1 (stereo not given)	4.7	78.1*	79.3*	104.0*	-9.6	12.9	10.3	102.8*
COc1ccc(NC(=O)Cc2c(O)c3ccccc3[nH]c2=O)cc1	-7.9	11.5	-0.2	3.7	-5.8	-7.8	/	/
COC(=O)C1=C(C)N(c2cc(C)cc(C)c2)/C(=C/c2ccc(O)cc2)C1=O	59.8	43.7*	0.5	33.1	-5.1	10.8	24.1	60.8*
O=C(NCc1ccccc1)C(=O)Nc1cccc(C(=O)O)c1	30.0	57.6*	62.8*	31.4	-6.4	0.3	71.4*	-38.1
Cn1c(=O)c2c(nc(CN3CCc4ccccc4C3)n2Cc2cccc(Cl)c2)n(C)c1=O	25.6	43.2*	/	40.5	40.1	-2.5	14.7	76.1*
O=C(CSc1nc2ccccc2c(=O)n1-c1ccccc1)N1CCc2ccccc2C1	83.0	27.8	13.2	13.4	4.5	-7.3	/	/
COc1ccc(C2CC(c3cccs3)=NN2C(=O)CCl)cc1OC (stereo not given)	49.4	3.1	83.2*	103.1*	36.1	-10.7	/	/	Mdm2 MdmX conf=95.8*
O=C(COc1ccc(-n2cnnn2)cc1)Nc1ccc(F)c(F)c1	12.3	-2.7	-4.8	3.9	-0.5	7.8	/	/

Source: PubChem
